Records with an inconclusive call do not appear. A call without a number means that no potency is given here. Active and inactive are the calls of the source. The call rests on the fitted dose curve; in most records, active means well fitted inhibition curve with a large enough effect; inconclusive means small, poorly fitted or top-dose-only effect; inactive means flat fitted curve, though single readings scatter.
Potency means the concentration at half of the fitted maximal effect.

One test relates to CP192. Briefly: qHTS profiling for inhibitors of Plasmodium falciparum proliferation (AID 504749). Further: nearly all actives have a fitted effect of over 60% in size. Conditions: P. falciparum in erythrocytes, SYBR Green DNA, 72 h; series mostly up to 28.7 µM. The method, boiled down:
(§1)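 Fluorescence of SYBR Green-bound parasite DNA, read at 485/535 nm, served as the growth measure. Infected erythrocytes were cultured with compound 72 h; artemisinin (0.29 uM) and DMSO wells defined the normalization range.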
Background: qHTS replaces the single test concentration by a dilution series.
As to `CN(C)[C@H]1C(=O)C(C(=O)NCN2CCCC2)=C(O)[C@]2(O)C(=O)C3=C(O)c4c(O)cccc4[C@](C)(O)[C@H]3C[C@H]12`, the Potency result was “inactive”.

In the case of `C[C@]12CC[C@H]3c4ccc(O)cc4CC[C@@H]3[C@H]1CC[C@@H]2OC(=O)CCC1CCCC1`, the Potency entry was “inactive”.

`Cc1cn([C@H]2C[C@H](N=[N+]=[N-])[C@H](CO)O2)c(=O)[nH]c1=O`: the Potency entry is “inactive”.

For the molecule `O=C(O)[C@@H](S)[C@H](S)C(=O)O`, the Potency is 12 µM (active).

Turning to `CC(C)(C)NC[C@@H](O)c1ccc(O)c(CO)n1`, the Potency entry was “inactive”.

As for `NS(=O)(=O)c1cc2c(cc1Cl)N[C@H](Cc1ccccc1)NS2(=O)=O`, the Potency entry was “inactive”.

In another test the test system is CP194. Described as above. Particulars: P. falciparum in erythrocytes, SYBR Green DNA, 72 h; series mostly up to 28.7 µM. The method, boiled down:
as §1
As to `CN(C)[C@H]1C(=O)C(C(=O)NCN2CCCC2)=C(O)[C@]2(O)C(=O)C3=C(O)c4c(O)cccc4[C@](C)(O)[C@H]3C[C@H]12`, the Potency result is “inactive”.

For the molecule `C[C@]12CC[C@H]3c4ccc(O)cc4CC[C@@H]3[C@H]1CC[C@@H]2OC(=O)CCC1CCCC1`, the Potency entry is “inactive”.

For `Cc1cn([C@H]2C[C@H](N=[N+]=[N-])[C@H](CO)O2)c(=O)[nH]c1=O`, the Potency result is “inactive”.

For the molecule `O=C(O)[C@@H](S)[C@H](S)C(=O)O`, the Potency was 15.1 µM (active).

On to `CC(C)(C)NC[C@@H](O)c1ccc(O)c(CO)n1`, for which the Potency result is “inactive”.

With `NS(=O)(=O)c1cc2c(cc1Cl)N[C@H](Cc1ccccc1)NS2(=O)=O`, the Potency result was “inactive”.

The test system of another test is CP201. The test is described as above. Particulars: P. falciparum in erythrocytes, SYBR Green DNA, 72 h; series mostly up to 28.7 µM. The method in brief: as §1
For `CN(C)[C@H]1C(=O)C(C(=O)NCN2CCCC2)=C(O)[C@]2(O)C(=O)C3=C(O)c4c(O)cccc4[C@](C)(O)[C@H]3C[C@H]12`, the Potency entry is “inactive”.

Take `C[C@]12CC[C@H]3c4ccc(O)cc4CC[C@@H]3[C@H]1CC[C@@H]2OC(=O)CCC1CCCC1`: the Potency result is “inactive”.

Regarding `Cc1cn([C@H]2C[C@H](N=[N+]=[N-])[C@H](CO)O2)c(=O)[nH]c1=O`, the Potency entry is “inactive”.

Take `O=C(O)[C@@H](S)[C@H](S)C(=O)O`: the Potency was 12 µM (active).

Consider `CC(C)(C)NC[C@@H](O)c1ccc(O)c(CO)n1`, for which the Potency entry is “inactive”.

Turning to `NS(=O)(=O)c1cc2c(cc1Cl)N[C@H](Cc1ccccc1)NS2(=O)=O`, the Potency result was “inactive”.

In a further test the test system is CP203. Described as above. Particulars: P. falciparum in erythrocytes, SYBR Green DNA, 72 h; series mostly up to 28.7 µM. The method in brief: as §1
On to `CN(C)[C@H]1C(=O)C(C(=O)NCN2CCCC2)=C(O)[C@]2(O)C(=O)C3=C(O)c4c(O)cccc4[C@](C)(O)[C@H]3C[C@H]12`, for which the Potency entry is “inactive”.

For the molecule `C[C@]12CC[C@H]3c4ccc(O)cc4CC[C@@H]3[C@H]1CC[C@@H]2OC(=O)CCC1CCCC1`, the Potency result was “inactive”.

Consider `Cc1cn([C@H]2C[C@H](N=[N+]=[N-])[C@H](CO)O2)c(=O)[nH]c1=O`, for which the Potency entry was “inactive”.

As to `O=C(O)[C@@H](S)[C@H](S)C(=O)O`, the Potency was 10.7 µM (active).

As to `CC(C)(C)NC[C@@H](O)c1ccc(O)c(CO)n1`, the Potency result was “inactive”.

Take `NS(=O)(=O)c1cc2c(cc1Cl)N[C@H](Cc1ccccc1)NS2(=O)=O`: the Potency entry was “inactive”.

(Values after PubChem BioAssay (NCATS).)
